Assay results as given in PubChem BioAssay (NCI).
About 79,000 compounds went through this panel and 15% of them were active in at least one assay; those are over-represented in the sample as a whole. Activity calls are given as the source filed them. Cut-off read from the data, not from the text of the source: active = growth inhibition above about 70%; inactive = the rest.

Tests used:
[1] = NCI Yeast Anticancer Drug Screen. Data for the rad52 strain (AID 147);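 note: 0% = growth of vehicle-treated control cultures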; details: S. cerevisiae rad52 mutant growth inhibition, hits give high values
In short: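 The repair-mutant yeast strain was incubated with compounds, then growth was read and inhibition derived relative to vehicle.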

[2] = NCI Yeast Anticancer Drug Screen. Data for the wt1 strain (AID 149);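 note: 0% = growth of vehicle-treated wt1 cultures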; details: S. cerevisiae wt1 strain (SPY 50644) growth inhibition, hits give high values
In short: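 The wt1 strain was treated with compounds, and growth was compared with vehicle-treated cultures to give inhibition.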

[3] = NCI Yeast Anticancer Drug Screen. Data for the mgt1 strain (AID 153); details: S. cerevisiae mgt1 mutant growth inhibition, hits give high values
In short: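 Vehicle-normalized growth inhibition is determined in mgt1 yeast, a strain selected for a defined alteration in DNA repair or cell cycle control.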

[4] = NCI Yeast Anticancer Drug Screen. Data for the rad50 strain (AID 155);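 note: 0% = growth of vehicle-only cultures of the same strain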; details: S. cerevisiae rad50 strain growth inhibition, hits give high values
In short: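 Cells are treated with compound, grown, and their growth is then scored against vehicle-only cultures of the same repair-deficient yeast strain.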

[5] = NCI Yeast Anticancer Drug Screen. Data for the mec2-1 strain (AID 157); details: S. cerevisiae mec2-1 strain, hits give high values
In short: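 Mutant yeast (mec2-1) grown with compound; growth inhibition relative to vehicle control reported.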

[6] = NCI Yeast Anticancer Drug Screen. Data for the rad14 strain (AID 159);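 note: 0% = growth of vehicle-treated control cultures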; details: S. cerevisiae rad14 strain growth inhibition, hits give high values
In short: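 Readout: yeast growth inhibition, referenced to vehicle-only cultures. Strain bears a defined alteration in DNA damage repair.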

[7] = NCI Yeast Anticancer Drug Screen. Data for the sgs1 mgt1 strain (AID 161);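 note: 0% = growth of cultures given vehicle only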; details: S. cerevisiae sgs1 mgt1 strain, hits give high values
In short: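 Percent growth inhibition was derived by comparing compound-exposed mutant yeast with vehicle-exposed cultures. The strain carries alterations in DNA damage repair.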

[8] = NCI Yeast Anticancer Drug Screen. Data for the CLN2oe strain (AID 163);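 note: 0% = growth of vehicle-only control cultures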; details: S. cerevisiae CLN2oe strain, hits give high values
In short: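 Compounds are applied to yeast harbouring a defined cell-cycle control change; reduced growth compared with vehicle-treated controls gives the value.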

[9] = NCI Yeast Anticancer Drug Screen. Data for the cln2 rad14 strain (AID 165);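 note: 0% = growth equal to vehicle treated cultures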; details: S. cerevisiae cln2 rad14 strain, hits give high values
In short: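 Readout is yeast growth inhibition versus vehicle-treated controls, using a strain with cln2 and rad14 alterations exposed to compound.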

[10] = NCI Yeast Anticancer Drug Screen. Data for the bub3 strain (AID 167); details: S. cerevisiae bub3 mutant strain, hits give high values
In short: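 Part of a panel of yeast mutants defective in DNA damage repair or cell cycle regulation. Each strain is grown with compound, and inhibition is calculated relative to solvent-treated cultures.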

[11] = NCI Yeast Anticancer Drug Screen. Data for the wt2 strain (AID 169);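 note: 0% = growth of vehicle-treated yeast cultures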; details: S. cerevisiae wt2 strain growth inhibition, hits give high values
In short: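 Against vehicle-treated controls, the growth of yeast exposed to each compound was compared, and the inhibition was recorded.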

[12] = NCI Yeast Anticancer Drug Screen. Data for the mlh1 strain (AID 171);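 note: 0% = growth of vehicle-treated control cultures of the same strain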; details: S. cerevisiae mlh1 strain growth inhibition, hits give high values
In short: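 Measured: yeast growth. Reference: vehicle-treated controls. Organism: strain with a defined alteration affecting DNA damage repair or cell cycle control, treated with compound.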

[13] = NCI Yeast Anticancer Drug Screen. Data for the sgs1 strain (AID 173);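 note: 0% = growth of vehicle-only control cultures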; details: S. cerevisiae sgs1 mutant, hits give high values
In short: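 Each compound was added to cultures of the altered yeast strain. Growth was recorded, and inhibition was derived by comparison with vehicle controls.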

[14] = NCI Yeast Anticancer Drug Screen. Data for the mlh1 rad18 strain (AID 175); details: S. cerevisiae mlh1 rad18 strain growth inhibition, hits give high values
In short: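 Genetically defined yeast (DNA repair-deficient) exposed to compounds; growth inhibition determined relative to vehicle.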

[15] = NCI Yeast Anticancer Drug Screen. Data for the rad18 strain (AID 177); details: S. cerevisiae rad18 mutant growth inhibition, hits give high values
In short: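 Vehicle-treated cultures served as the baseline for scoring compound-induced growth inhibition in DNA-repair-mutant yeast.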

[16] = at 5.0 µM (retest, dose inferred, filed as 0.5)
[17] = at 50.0 µM (retest, dose inferred, filed as 5.0)

Measured: growth inhibition

C(CCSC1=NCCN1)CSC1=NCCN1 (tested in a mixture with another compound)
inactive: [1]; at 1.2 µM 20% | [1]; at 3.7 µM 39% | [2]; at 1.2 µM -3% | [2]; at 3.7 µM 9% | [2]; at 11.0 µM 41% | [3]; at 1.2 µM -2% | [3]; at 3.7 µM 18% | [4]; at 1.2 µM 21% | [4]; at 3.7 µM 44% | [4]; [16] 59% | [5]; at 1.2 µM 5% | [5]; at 3.7 µM 28% | [5]; [16] 43% | [6]; at 1.2 µM 5% | [6]; at 3.7 µM 27% | [8]; at 1.2 µM -5% | [8]; at 3.7 µM 6% | [8]; at 11.0 µM 29% | [9]; [16] 16% | [10]; at 1.2 µM -8% | [10]; at 3.7 µM 12% | [10]; [16] 5% | [11]; at 1.2 µM -2% | [11]; at 3.7 µM 10% | [11]; at 11.0 µM 63% | [12]; at 1.2 µM 5% | [12]; at 3.7 µM 20% | [13]; at 1.2 µM 11% | [13]; at 3.7 µM 35% | [15]; at 1.2 µM 26% | [15]; at 3.7 µM 52%
active: [1]; at 11.0 µM 79% | [1]; at 33.0 µM 99% | [1]; at 100.0 µM 99% | [2]; at 33.0 µM 99% | [2]; at 100.0 µM 99% | [3]; at 11.0 µM 89% | [3]; at 33.0 µM 99% | [3]; at 100.0 µM 98% | [4]; at 11.0 µM 83% | [4]; at 33.0 µM 99% | [4]; [17] 98% | [4]; at 50.0 µM 99.2% | [4]; at 100.0 µM 98% | [5]; at 11.0 µM 94% | [5]; at 33.0 µM 99% | [5]; [17] 99% | [5]; at 50.0 µM 99.5% | [5]; at 100.0 µM 99% | [6]; at 11.0 µM 99% | [6]; at 33.0 µM 99% | [6]; at 100.0 µM 99% | [7]; [16] 73% | [7]; [17] 99% | [7]; at 50.0 µM 99.5% | [8]; at 33.0 µM 97% | [8]; at 100.0 µM 98% | [9]; [17] 98% | [9]; at 50.0 µM 97.6% | [10]; at 11.0 µM 94% | [10]; at 33.0 µM 99% | [10]; [17] 98% | [10]; at 50.0 µM 99% | [10]; at 100.0 µM 98% | [11]; at 33.0 µM 99% | [11]; at 100.0 µM 99% | [12]; at 11.0 µM 83% | [12]; at 33.0 µM 99% | [12]; at 100.0 µM 98% | [13]; at 11.0 µM 86% | [13]; at 33.0 µM 99% | [13]; at 100.0 µM 99% | [14]; [16] 77% | [14]; [17] 98% | [14]; at 50.0 µM 99% | [15]; at 11.0 µM 91% | [15]; at 33.0 µM 99% | [15]; at 100.0 µM 99%
